Results taken from PubChem BioAssay (NCI).
Compounds without any hit were thinned out: in the full panel of roughly 83,000, 20% have a hit.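 Method: cells in 96-well plates; compound added at one concentration; 48 h incubation; percent growth measured; values under 10 scored active.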 Values without a mark were called inactive. Active and inactive are the calls of the source.

Columns and labels:
Test in all cases: NCI-60 one-dose screen, 48 h (100 = growth as untreated, 0 = no growth, -100 = all killed)
Details in all cases: 10 µM unless noted
NCI-H23 lung = tested on: NCI-H23 lung
NCI-H226 lung = tested on: NCI-H226 lung
NCI-H322M lung = tested on: NCI-H322M lung
HOP-62 NSCLC = tested on: HOP-62 NSCLC
NCI-H460 lung = tested on: NCI-H460 lung
HOP-92 NSCLC = tested on: HOP-92 NSCLC
NCI-H522 lung = tested on: NCI-H522 lung
A549/ATCC NSCLC = tested on: A549/ATCC NSCLC
786-0 renal = tested on: 786-0 renal
COLO 205 colon = tested on: COLO 205 colon

Compound | growth (NCI-H23 lung) | growth (NCI-H226 lung) | growth (NCI-H322M lung) | growth (HOP-62 NSCLC) | growth (NCI-H460 lung) | growth (HOP-92 NSCLC) | growth (NCI-H522 lung) | growth (A549/ATCC NSCLC) | growth (786-0 renal) | growth (COLO 205 colon)
CC(=O)c1cccc(O)c1 | 96.6% | 103% | 106% | 93% | 105% | 103% | 88.9% | 98.9% | 96% | 110%
O=C(O)c1cccc(-n2ncc(Cl)c(Cl)c2=O)c1 | 107% | 101% | 117% | 100% | 101% | 112% | 36% | 102% | 109% | 117%
Nc1ccc2c(c1)Cc1cc(N)c(N)cc1-2 | 86.2% | 95.4% | 92% | 95% | 95.9% | 101% | 74.6% | 77.9% | 107% | 103%
O=C1NC(=O)C(c2ccccc2)O1 (stereo not given) | 102% | 105% | 98.9% | 104% | 109% | 104% | 90.2% | 100% | 90.3% | 108%
Nc1nnc2cc(F)ccc2n1 | 90.6% | 96.3% | 106% | 101% | 107% | 85.2% | 99.8% | 113% | 105% | 134%
CCCCCCCCNC(=O)C(C)C | 94.6% | 96.4% | 107% | 104% | 98.3% | 90% | 92.5% | 102% | 107% | 108%
Cc1ccc2[nH]c3ccccc3c2c1 | 96.9% | 103% | 99.6% | 113% | 99.7% | 100% | 101% | 102% | 93.9% | 109%
COc1nc(Nc2cccc(C(F)(F)F)c2)nc(OC)n1 | 97.2% | 96.8% | 96.9% | 98.8% | 106% | 92.4% | 75% | 102% | 96.8% | 109%
O=C(O)C1CCCN1C(=O)OCc1ccccc1 (stereo not given) | 104% | 108% | 104% | 127% | 102% | 122% | 85.6% | 93.7% | 106% | 107%
Nc1ccc(F)c(Cl)c1F | 103% | 91.3% | 110% | 112% | 101% | 80% | 108% | 113% | 101% | 118%
O=C(OC1CCCC1)c1ccccc1Cl | 106% | 104% | 99.7% | 97.1% | 101% | 96.2% | 93.1% | 105% | 101% | 107%
CCCCc1ccc2nc(NC(=O)OC)[nH]c2c1 | 14.1% | 63.4% | 50.2% | 24.2% | 2.11% (active) | 60.7% | -9.52% (active) | 18.4% | 16.5% | -45.8% (active)
Nc1nc2nnc(-c3ccccc3)c(-c3ccccc3)n2n1 | 97.2% | 88.3% | 110% | 16.7% | 100% | 61.4% | 109% | 101% | 111% | 101%
NC(=S)c1c(N)n(C2OC(CO)C(O)C2O)c2ncnc(N)c12 (stereo not given) | -0.783% (active) | 14% | -25.8% (active) | 3.76% (active) | -0.26% (active) | -21.5% (active) | -53.5% (active) | 5.46% (active) | -0.846% (active) | -50.9% (active)
CC1(C)CCC(C)(C)NC(=S)N1 | 100% | -99.8% (active) | 109% | 94.9% | 115% | 107% | 94.8% | 108% | 105% | 103%
Cc1ccccc1NC(=O)Oc1ccc(Cl)cc1C(=O)c1ccccc1 | 95.1% | 92.5% | 99.1% | 88.1% | 104% | 83.9% | 88.4% | 91% | 102% | 109%
CN(C)CCOC(=O)Nc1ccc(Cc2ccc(NC(=O)OCCN(C)C)cc2)cc1 | 94.1% [100 µM] | 111% [100 µM] | 96.8% [100 µM] | 97.7% [100 µM] | 92% [100 µM] | 32.7% [100 µM] | 85.2% [100 µM] | 75.8% [100 µM] | 60.1% [100 µM] | 84.2% [100 µM]
O=C(Nc1ccc([N+](=O)[O-])cc1)C(=O)Nc1ccc([N+](=O)[O-])cc1 | 100% | 96.9% | 101% | 81% | 103% | 95.4% | 77.3% | 67.7% | 110% | 101%
COc1cc(C(=O)N2CCN(c3ccccc3)CC2)c2ccccc2n1 | 21.2% | 37.3% | 44.3% | 41.1% | 8.4% (active) | 62.3% | -7.75% (active) | 25.3% | 26% | -44.9% (active)
S=c1nc2[nH]c3ccccc3c2n[nH]1 | 96.3% | 83.1% | 98.9% | -1.58% (active) | 99.5% | 55.7% | 108% | 104% | 109% | 108%
Nc1ncc([N+](=O)[O-])cn1 | 102% | 103% | 95% | 103% | 111% | 93.7% | 71.2% | 90.1% | 105% | 119%
C=CCC(O)C=C (stereo not given) | 101% | 103% | 91.7% | 109% | 107% | 109% | 108% | 99.4% | 97.5% | 106%
Oc1ccc(CCC2CCNc3ccccc32)cc1 (stereo not given) | 65.3% | 62.8% | 91.1% | 75.8% | 83.8% | 49.3% | 68.8% | 52.1% | 82.2% | 93.4%
C1C[S+]2CC[S+]1CC2 | 97.9% | 98.3% | 111% | 104% | 101% | 111% | 98.5% | 98.9% | 111% | 116%
CC(=O)C1C(=O)C(=O)N(c2cccc([N+](=O)[O-])c2)C1=O (stereo not given) | 99% | 92.3% | 114% | 105% | 105% | 95.6% | 104% | 109% | 96.8% | 111%
C=CCC(OC(C)=O)c1ccc(OC)c(OC)c1 (stereo not given) | 109% | 119% | 105% | 110% | 106% | 108% | 92.1% | 104% | 115% | 113%
CCOC(=O)C(CCC#N)(CCC#N)C(=O)OCC | 96.6% | 98.4% | 113% | 102% | 103% | 84% | 117% | 102% | 98.4% | 102%
CSc1nc2[nH]ncc2c(=O)[nH]1 | 94.8% | 91.4% | 108% | 101% | 98.8% | 106% | 99.9% | 111% | 101% | 107%
ON1CCCC1 | 108% | 103% | 108% | 108% | 109% | 92.4% | 91.9% | 100% | 98.4% | 113%
CC(C)(N)CO[C@H]1C[C@H]2CC[C@@]1(C)C2(C)C | 94.7% | 88.5% | 96.5% | 106% | 97.8% | 89.2% | 92.4% | 96.8% | 97.6% | 109%
